Several values for one entry are separate records, joined by “and”; a condition that tells them apart may be missing. Equal values may be shown once. This is part of a sample that, as a whole, favours compounds with a hit. Of some 83,000 tested, about 20% had one in any assay.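 Assay: single dose, 48 h. Readout: percent growth (0 = no net growth; negative = cell death). Active: <10.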 Activity calls are given as the source filed them.

Test systems include SR leukemia; RPMI-8226 leukemia; OVCAR-8 ovarian; OVCAR-5 ovarian; OVCAR-4 ovarian; SK-OV-3 ovarian; IGROV1 ovarian; OVCAR-3 ovarian; HS 578T breast; NCI/ADR-RES ovarian.
What all share (test): NCI-60 one-dose screen, 48 h (100 = growth as untreated, 0 = no growth, -100 = all killed)
Settings in all cases: 10 µM unless noted

Consider `COc1ccc(C(=O)N/N=C/c2ccc(O)cc2O)cc1Nc1ccnc(C(F)(F)F)c1`, for which the growth in the experiment with SR leukemia was 35.3% (inactive); with RPMI-8226 leukemia it was 41.7% (inactive); with OVCAR-8 ovarian, 23.1% (inactive); in the experiment on OVCAR-5 ovarian it was 46.3% (inactive); in the experiment with OVCAR-4 ovarian, 31.7% (inactive); in the experiment on SK-OV-3 ovarian, 19.7% (inactive). The growth is 26.8% (inactive) in the experiment with IGROV1 ovarian, 78.5% (inactive) with OVCAR-3 ovarian, 55.4% (inactive) in the experiment on HS 578T breast and 64% (inactive) with NCI/ADR-RES ovarian.

As for `Nc1ccccc1SC(CC(=O)c1ccccc1)c1ccc([N+](=O)[O-])cc1` (stereo not given), the growth was 13.4% (inactive) and 2.29% (active) with SR leukemia; -1.33% (active) and -0.234% (active) in the experiment on RPMI-8226 leukemia; 95.5% (inactive) and 95.8% (inactive) with OVCAR-8 ovarian; 118% (inactive) and 114% (inactive) in the experiment on OVCAR-5 ovarian; 93.8% (inactive) and 87.8% (inactive) with OVCAR-4 ovarian; 108% (inactive) and 95% (inactive) in the experiment on SK-OV-3 ovarian. Further, the growth in the experiment with IGROV1 ovarian is 117% (inactive) and 76.1% (inactive); with OVCAR-3 ovarian it was 105% (inactive) and 63.8% (inactive); with HS 578T breast, 103% (inactive) and 105% (inactive); in the experiment on NCI/ADR-RES ovarian, 98.2% (inactive) and 91.9% (inactive).

For the compound `Cc1ccc(/C=C/c2c(C(=O)/C=C/c3ccccc3)c(C)nc3ccccc23)cc1`, the growth with SR leukemia is 12.7% (inactive); with RPMI-8226 leukemia it was -7.87% (active); with OVCAR-8 ovarian it was 1.99% (active); with OVCAR-5 ovarian, 1.05% (active); with OVCAR-4 ovarian, 39.9% (inactive); in the experiment with SK-OV-3 ovarian it was 70.1% (inactive). The growth was 11.3% (inactive) in the experiment on IGROV1 ovarian, -22% (active) in the experiment on OVCAR-3 ovarian, 35.6% (inactive) in the experiment with HS 578T breast and 8.38% (active) in the experiment on NCI/ADR-RES ovarian.

In the case of `COC(=O)N/N=C/c1c[n+]([O-])c2ccccc2[n+]1[O-]`, the growth is 93.4% (inactive) in the experiment on SR leukemia; 94.3% (inactive) with RPMI-8226 leukemia; 90.8% (inactive) in the experiment with OVCAR-8 ovarian; 108% (inactive) in the experiment on OVCAR-5 ovarian; 103% (inactive) in the experiment with OVCAR-4 ovarian; 29.9% (inactive) with SK-OV-3 ovarian. The growth in the experiment on IGROV1 ovarian was 102% (inactive); with OVCAR-3 ovarian it was 111% (inactive); in the experiment with HS 578T breast, 126% (inactive); in the experiment on NCI/ADR-RES ovarian, 102% (inactive).

With `C=CCN1C=CC(=O)[C@H](O[Si](C)(C)C(C)(C)C)[C@@H]1/C=C/c1ccccc1`, the growth in the experiment on SR leukemia is -25.6% [100 µM] (active); in the experiment with RPMI-8226 leukemia, -16% [100 µM] (active); with OVCAR-8 ovarian, -47.1% [100 µM] (active); with OVCAR-5 ovarian, -82.8% [100 µM] (active); with OVCAR-4 ovarian, -84% [100 µM] (active); in the experiment with SK-OV-3 ovarian, -87.6% [100 µM] (active). Besides, the growth was -56.3% [100 µM] (active) in the experiment on IGROV1 ovarian, -73.5% [100 µM] (active) with OVCAR-3 ovarian, -24.1% [100 µM] (active) with HS 578T breast and -74.7% [100 µM] (active) with NCI/ADR-RES ovarian.

Take `N=c1ccccn1CCO`: the growth in the experiment with SR leukemia was 87.7% (inactive); in the experiment on RPMI-8226 leukemia it was 98.3% (inactive); in the experiment with OVCAR-8 ovarian, 104% (inactive); in the experiment with OVCAR-5 ovarian, 99% (inactive); in the experiment on OVCAR-4 ovarian it was 122% (inactive); in the experiment with SK-OV-3 ovarian it was 100% (inactive). Moreover, the growth is 112% (inactive) with IGROV1 ovarian, 121% (inactive) in the experiment with OVCAR-3 ovarian, 110% (inactive) in the experiment with HS 578T breast and 116% (inactive) in the experiment on NCI/ADR-RES ovarian.

For `OCc1cc(CN2CCCCC2)c(O)c2ncccc12`, the growth in the experiment on SR leukemia is 27% (inactive); in the experiment on RPMI-8226 leukemia, 71.9% (inactive); in the experiment with OVCAR-8 ovarian, 50.5% (inactive); in the experiment on OVCAR-5 ovarian it was 59.1% (inactive); in the experiment with OVCAR-4 ovarian, 34.9% (inactive); in the experiment with SK-OV-3 ovarian, 49.4% (inactive). The growth with IGROV1 ovarian was 52.7% (inactive); in the experiment on OVCAR-3 ovarian, 45% (inactive); in the experiment on HS 578T breast, 85.6% (inactive); in the experiment with NCI/ADR-RES ovarian it was 8.71% (active).

As to `N#CC1=C(N)Oc2c(sc3c(Br)cccc23)C1c1ccccn1` (stereo not given), the growth in the experiment with SR leukemia is 12.7% (inactive); in the experiment with RPMI-8226 leukemia, 30% (inactive); with OVCAR-8 ovarian, 53.8% (inactive); in the experiment on OVCAR-5 ovarian, 72% (inactive); with OVCAR-4 ovarian, 88.6% (inactive); in the experiment on SK-OV-3 ovarian, 27.2% (inactive). The growth was 43.1% (inactive) in the experiment on IGROV1 ovarian, 14.3% (inactive) in the experiment with OVCAR-3 ovarian, 45.5% (inactive) in the experiment on HS 578T breast and 14.6% (inactive) with NCI/ADR-RES ovarian.

With `O=C1C=CC(=O)N1c1ccc2ccccc2c1`, the growth in the experiment with SR leukemia is 40.7% (inactive) and 63.4% (inactive); with RPMI-8226 leukemia, 105% (inactive) and 81.3% (inactive); in the experiment with OVCAR-8 ovarian, 103% (inactive) and 101% (inactive); with OVCAR-5 ovarian, 96.6% (inactive) and 97.9% (inactive); with OVCAR-4 ovarian, 93.7% (inactive); in the experiment on SK-OV-3 ovarian it was 107% (inactive) and 99.7% (inactive). Further, the growth with IGROV1 ovarian was 101% (inactive) and 105% (inactive); in the experiment with OVCAR-3 ovarian, 69.7% (inactive) and 93.9% (inactive); in the experiment on HS 578T breast, 93.6% (inactive) and 103% (inactive); in the experiment with NCI/ADR-RES ovarian it was 99.7% (inactive) and 104% (inactive).

For the compound `CCOc1ccc(C(=O)Cc2ccccc2)cc1`, the growth with SR leukemia was 93.4% (inactive) and 92.3% (inactive); in the experiment with RPMI-8226 leukemia, 106% (inactive) and 95% (inactive); in the experiment on OVCAR-8 ovarian, 109% (inactive) and 106% (inactive); in the experiment on OVCAR-5 ovarian it was 103% (inactive) and 109% (inactive); with OVCAR-4 ovarian, 105% (inactive) and 106% (inactive); with SK-OV-3 ovarian, 121% (inactive) and 117% (inactive). In addition, the growth is 116% (inactive) and 110% (inactive) in the experiment on IGROV1 ovarian; 120% (inactive) and 125% (inactive) with OVCAR-3 ovarian; 107% (inactive) with HS 578T breast; 107% (inactive) and 104% (inactive) in the experiment with NCI/ADR-RES ovarian.

As for `COc1ccc2c(c1)c(C(=O)c1nc(-c3cn(C)c4ccccc34)no1)cn2C`, the growth with SR leukemia was 44.7% (inactive); in the experiment with RPMI-8226 leukemia, 93.6% (inactive); in the experiment on OVCAR-8 ovarian, 97.9% (inactive); in the experiment with OVCAR-5 ovarian, 107% (inactive); with OVCAR-4 ovarian, 95.8% (inactive); in the experiment on SK-OV-3 ovarian, 84.5% (inactive). Moreover, the growth is 86.5% (inactive) in the experiment on IGROV1 ovarian, 109% (inactive) in the experiment on OVCAR-3 ovarian, 88.2% (inactive) in the experiment on HS 578T breast and 94.3% (inactive) in the experiment on NCI/ADR-RES ovarian.

As to `Cc1ccc(Cl)cc1N1CCN(C(=O)[C@@H]2C[C@@H]2c2ccc(F)cc2)CC1`, the growth in the experiment with SR leukemia is 80.4% (inactive); with RPMI-8226 leukemia, 62.9% (inactive); with OVCAR-8 ovarian, 90.5% (inactive); with OVCAR-5 ovarian, 94.4% (inactive); with OVCAR-4 ovarian, 85.9% (inactive); in the experiment with SK-OV-3 ovarian, 90.3% (inactive). Moreover, the growth in the experiment with IGROV1 ovarian was 71.1% (inactive); in the experiment with OVCAR-3 ovarian, 95.3% (inactive); in the experiment on HS 578T breast, 90.9% (inactive); in the experiment with NCI/ADR-RES ovarian, 89.7% (inactive).

For `O=S(=O)(Nc1cc(Sc2cccc3cccnc23)c(O)c2ccccc12)c1ccc(F)cc1`, the growth in the experiment on SR leukemia was 4.77% (active); with RPMI-8226 leukemia it was -12.8% (active); in the experiment on OVCAR-8 ovarian, 5.74% (active); in the experiment with OVCAR-5 ovarian it was 38.9% (inactive); with OVCAR-4 ovarian, -99% (active); in the experiment on SK-OV-3 ovarian, 50.8% (inactive). Moreover, the growth was 1.46% (active) in the experiment on IGROV1 ovarian, -87.6% (active) with OVCAR-3 ovarian, 50% (inactive) in the experiment on HS 578T breast and 3.32% (active) in the experiment with NCI/ADR-RES ovarian.
